Results filed as inconclusive are left out. The source made the active and inactive calls. Unless noted, the call rests on the fitted dose curve.
Key:
[1] = Nuclear factor erythroid 2-related factor 2/antioxidant responsive element (Nrf2/ARE) small molecule agonists: qHTS cell viability counter screen in human keratinocytes (AID 1919968; active means well fitted curve in the direction sought with a large enough effect in the repeat runs; an effect the other way counts as inactive or inconclusive; further: nearly all actives have a fitted effect of over 55% in size)
Method in brief: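 Cells of the KeratinoSens line were plated at 1,500 per well and left for 5 h before compound transfer from DMSO stocks. After a 23 h incubation (37 C, 5% CO2), CellTiter-Fluor was added. Signal was taken as fluorescence intensity 1 h later.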

[2] = Nuclear factor erythroid 2-related factor 2/antioxidant responsive element (Nrf2/ARE) small molecule agonists: luciferase reporter gene qHTS assay in human keratinocytes (AID 1919969); further: nearly all actives have a fitted effect of over 35% in size
[3] = biological target: Gonadotropin-releasing hormone receptor (Homo sapiens) (UniProt P30968); assay: Human gonadotropin-releasing hormone receptor (GnRHR) small molecule agonists, calcium flux assay in GnRHR-HEK293 cells (AID 1920063); further: nearly all actives have a fitted effect of over 35% in size
Method in brief: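 Compounds dissolved in DMSO are pin-transferred onto dye-loaded GnRHR-HEK293 cells, which were seeded 18 h before at 37 C/5% CO2. Calcium signal is read as fluorescence intensity at 1 s intervals for 3 min.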

[4] = biological target: KiSS-1 receptor (Homo sapiens) (UniProt Q969F8); assay: Human kisspeptin (KISS1R) small molecule agonists, calcium flux assay in KISS1R-HEK293 cells (AID 1920064; active means well fitted curve in the direction sought with a large enough effect in the repeat runs; an effect the other way counts as inactive or inconclusive)
Method in brief: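 Cell line: HEK293, stable human KISS1R. Dye loading 1 h at 37 C after 18 h culture. Read: kinetic fluorescence, 480/540 nm, 3 min at 1 s intervals.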

[5] = G protein-coupled receptor (GPCR) small molecule agonists, calcium flux assay: HEK293 wild type cell line counter screen (AID 1920065)
Method in brief: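 Tox21 10K compounds, 15 concentrations each in triplicate, pin-transferred in DMSO onto dye-loaded cells; kinetic read at 480/540 nm for 3 min, 1 s intervals.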

[6] = p53 small molecule agonists, cell-based qHTS assay with human liver microsomes: qHTS cell viability counter screen (AID 1963579); further: nearly all actives have a fitted effect of over 45% in size
Method in brief: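 In this multiplexed counter screen, the reporter plates were subsequently treated with CellTiter-Glo so that cell viability, reflected by luminescence, could be recorded for p53RE-bla cells dosed 16 h with compounds under microsomal activation (HLM and NADPH).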

[7] = p53 small molecule agonists, cell-based qHTS assay: qHTS cell viability counter screen (AID 1963581); further: nearly all actives have a fitted effect of over 45% in size
Method in brief: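 ATP content measured by luminescence in HCT-116 p53RE-bla cells treated 16 h at 37 C, same wells as the reporter screen.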

[8] = biological target: 5-hydroxytryptamine receptor 2A (Homo sapiens) (UniProt P28223); assay: 5-hydroxytryptamine receptor 2A (HTR2A) small molecule antagonists, cell-based qHTS assay (AID 1963586); further: nearly all actives have a fitted effect of over 45% in size; further: potency means the concentration at half of the fitted maximal effect
Method in brief: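 CHO cells stably expressing human HTR2A were plated for 18 h at 37 C, then loaded with calcium dye for 1 h. Compounds were preincubated 5 min at room temperature before DOI (4 nM solution) was added. Kinetic fluorescence was read for 3 min.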

[9] = biological target: Muscarinic acetylcholine receptor M1 (Homo sapiens) (UniProt P11229); assay: Cholinergic receptor muscarinic 1 (CHRM1) small molecule antagonists, cell-based qHTS assay (AID 1963588); further: nearly all actives have a fitted effect of over 40% in size; further: potency means the concentration at half of the fitted maximal effect
Method in brief: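 Compounds were tested at 15 concentrations in three independent runs. Dye-loaded CHRM1-CHO cells were exposed 5 min at room temperature before stimulation by acetylcholine added at 50nM. Intracellular calcium was read kinetically on FDSS for 3 min.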

[10] = biological target: Muscarinic acetylcholine receptor M1 (Homo sapiens) (UniProt P11229); assay: Cholinergic receptor muscarinic 1 (CHRM1) small molecule agonists, cell-based qHTS assay (AID 1963589); further: nearly all actives have a fitted effect of over 35% in size
Method in brief: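 Homogeneous fluorescence calcium flux, agonist mode. Human M1-expressing CHO cells; compound dosed at 15 concentrations, three independent runs; signal sampled every 1 sec.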

[11] = cAMP Responsive Elements (CRE) small molecule agonists, cell-based qHTS assay (AID 1963590)
Method in brief: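 HEK 293T cells stably bearing CRE-bla were plated at 2,000 cells per well and rested 18 h. Compounds, positive controls or DMSO were added for 3 h at 37 C. LiveBLAzer B/G substrate was then loaded for 2 h at room temperature.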

[12] = biological target: Beta-2 adrenergic receptor (Homo sapiens) (UniProt P07550); assay: Adrenergic beta2 receptor (ADRB2) small molecule agonists, cell-based qHTS assay (AID 1963593);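 further: CHO cells stably overexpressing human ADRB2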
Method in brief: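 CHO cells stably over-expressing ADRB2 were plated overnight at 37C, then dosed with compounds plus a stimulation mix containing 100uM IBMX and 25uM Ro-20-1724 for 0.5hr at room temperature. cAMP was measured by HTRF competition, 1hr.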

[13] = biological target: D(2) dopamine receptor (Homo sapiens) (UniProt P14416); assay: Dopamine D2 receptor (DRD2) small molecule agonists, cell-based qHTS assay (AID 1963594); further: nearly all actives have a fitted effect of over 35% in size
Method in brief: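 HEK293 cells stably expressing DRD2 were cultured 24 h at 37 C, then given Ro20-1724 (0.1 mM final) and compounds for 10 min at room temperature. NKH477 (200nM) was then added for 30 min. cAMP was read by HTRF.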

[14] = biological target: D(2) dopamine receptor (Homo sapiens) (UniProt P14416); assay: Dopamine D2 receptor (DRD2) small molecule antagonists, cell-based qHTS assay (AID 1963595; active means well fitted inhibition curve with a large enough effect in the signal ratio in the repeat runs, with a control signal flat; the % refers to the signal ratio; further: potency means the concentration at half of the fitted maximal effect)
Method in brief: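 DRD2-HEK293; 0.1 mM Ro20-1724; cpd 10 min RT; NKH477 200 nM + quinpirole 12 nM, 30 min RT; HTRF cAMP (cAMP-d2/anti-cAMP cryptate), 665/620 nm ratio after 1 h.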

[15] = biological target: 5-hydroxytryptamine receptor 2A (Homo sapiens) (UniProt P28223); assay: 5-hydroxytryptamine receptor 2A (HTR2A) small molecule agonists, cell-based qHTS assay (AID 1963587); further: nearly all actives have a fitted effect of over 30% in size
Method in brief: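 HTR2A-CHO cells, plated 18 h at 37 C/5% CO2, dye-loaded 1 h at 37 C; compounds in DMSO added by pin tool (agonist mode). Intracellular calcium flux read as kinetic fluorescence on FDSS over 2 min at 1 s intervals.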

[16] = cAMP Responsive Elements (CRE) small molecule antagonists, cell-based qHTS assay (AID 1963591; active means well fitted inhibition curve with a large enough effect in the signal ratio in the repeat runs, not every such curve was filed as active; the % refers to the signal ratio)
Method in brief: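 First, CRE-bla HEK293T cells settled 18 h at 37 C. Next, compound and 0.25 uM final NKH477 were applied for 3 h. Last, LiveBLAzer B/G substrate was loaded for 2 h at room temperature.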

[17] = biological target: Beta-2 adrenergic receptor (Homo sapiens) (UniProt P07550); assay: Adrenergic beta2 receptor (ADRB2) small molecule antagonists, cell-based qHTS assay (AID 1963592); further: series mostly up to about 92 µM; nearly all actives have a fitted effect of over 50% in size
Method in brief: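 Assay format: CHO-ADRB2 cells, 18-20hr seeding at 37C/5% CO2, then compound plus 1nM isoproterenol agonist mix for 0.5hr RT. Homogeneous time-resolved fluorescence cAMP detection after 1hr, expressed as 665/615 nm ratio.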

[18] = p53 small molecule agonists, cell-based qHTS assay with rat liver microsomes: qHTS cell viability counter screen (AID 1963580); further: nearly all actives have a fitted effect of over 45% in size
Method in brief: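 Counter screen for cytotoxicity under metabolic activation: rat liver microsomes and NADPH, 0.5 mg/mL final each, added with compounds to p53RE-bla HCT-116 cells; 16 h at 37 C, then ATP luminescence read.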

[19] = p53 small molecule agonists, cell-based qHTS assay (AID 1963582; active means well fitted activation curve with a large enough effect in the signal ratio in the repeat runs, not every such curve was filed as active; the % refers to the signal ratio)
Method in brief: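 16 h compound exposure (37 C) of p53 response element–bla cells, preceded by 5 h recovery at 37 C/5% CO2; read-out via LiveBLAzer B/G FRET substrate, 2 h RT, fluorescence intensity.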
On the % scale 0 is the no-effect control and ±100 the full control effect.

Chain of Muscarinic acetylcholine receptor M1 (Homo sapiens) (P11229 whole entry, looked up): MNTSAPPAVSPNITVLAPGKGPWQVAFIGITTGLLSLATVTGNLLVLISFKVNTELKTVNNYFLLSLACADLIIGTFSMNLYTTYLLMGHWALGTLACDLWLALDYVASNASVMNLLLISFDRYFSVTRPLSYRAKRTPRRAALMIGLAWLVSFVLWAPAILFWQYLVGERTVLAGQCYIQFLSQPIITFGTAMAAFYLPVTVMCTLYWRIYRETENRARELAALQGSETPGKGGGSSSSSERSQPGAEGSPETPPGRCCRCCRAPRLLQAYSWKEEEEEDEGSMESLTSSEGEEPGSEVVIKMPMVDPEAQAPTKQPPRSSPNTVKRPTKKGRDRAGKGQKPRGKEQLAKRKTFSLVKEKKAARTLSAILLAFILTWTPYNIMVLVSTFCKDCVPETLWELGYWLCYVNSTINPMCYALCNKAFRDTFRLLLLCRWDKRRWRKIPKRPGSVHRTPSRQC
Chain of 5-hydroxytryptamine receptor 2A (Homo sapiens) (P28223 whole entry, looked up): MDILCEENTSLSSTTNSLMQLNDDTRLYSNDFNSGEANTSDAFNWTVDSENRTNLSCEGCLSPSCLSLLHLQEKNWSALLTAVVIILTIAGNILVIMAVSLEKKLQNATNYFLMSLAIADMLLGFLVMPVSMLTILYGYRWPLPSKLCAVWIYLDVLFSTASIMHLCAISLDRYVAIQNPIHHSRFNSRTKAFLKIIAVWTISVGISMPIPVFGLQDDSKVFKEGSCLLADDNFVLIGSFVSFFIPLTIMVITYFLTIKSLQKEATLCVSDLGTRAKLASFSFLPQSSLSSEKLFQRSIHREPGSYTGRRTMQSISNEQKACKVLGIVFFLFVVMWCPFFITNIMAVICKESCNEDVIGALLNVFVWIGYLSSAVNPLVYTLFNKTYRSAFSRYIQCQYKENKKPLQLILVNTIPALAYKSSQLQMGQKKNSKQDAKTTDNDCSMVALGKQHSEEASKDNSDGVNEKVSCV
Chain of Beta-2 adrenergic receptor (Homo sapiens) (P07550 whole entry, looked up): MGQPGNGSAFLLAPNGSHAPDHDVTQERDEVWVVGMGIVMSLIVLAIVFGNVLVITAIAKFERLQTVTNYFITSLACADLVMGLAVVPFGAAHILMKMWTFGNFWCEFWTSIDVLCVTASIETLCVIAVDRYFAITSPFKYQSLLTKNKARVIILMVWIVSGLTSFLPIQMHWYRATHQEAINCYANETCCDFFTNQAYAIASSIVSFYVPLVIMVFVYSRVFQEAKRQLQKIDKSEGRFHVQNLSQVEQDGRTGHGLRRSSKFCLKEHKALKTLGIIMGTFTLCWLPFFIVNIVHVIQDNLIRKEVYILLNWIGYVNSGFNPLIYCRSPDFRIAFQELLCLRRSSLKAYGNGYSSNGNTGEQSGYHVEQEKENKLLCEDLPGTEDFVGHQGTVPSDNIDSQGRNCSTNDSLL
Chain of KiSS-1 receptor (Homo sapiens) (Q969F8 whole entry, looked up): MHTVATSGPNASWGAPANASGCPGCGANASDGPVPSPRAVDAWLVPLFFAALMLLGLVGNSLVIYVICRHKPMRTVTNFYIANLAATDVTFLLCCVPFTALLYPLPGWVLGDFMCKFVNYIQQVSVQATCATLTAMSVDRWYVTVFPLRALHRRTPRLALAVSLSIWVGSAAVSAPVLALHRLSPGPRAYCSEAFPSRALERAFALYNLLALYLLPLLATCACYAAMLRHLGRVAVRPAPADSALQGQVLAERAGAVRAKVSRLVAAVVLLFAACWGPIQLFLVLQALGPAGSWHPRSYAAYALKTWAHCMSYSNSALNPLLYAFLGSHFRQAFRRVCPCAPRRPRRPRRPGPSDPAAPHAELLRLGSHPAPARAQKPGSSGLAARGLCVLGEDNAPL
Chain of D(2) dopamine receptor (Homo sapiens) (P14416 whole entry, looked up): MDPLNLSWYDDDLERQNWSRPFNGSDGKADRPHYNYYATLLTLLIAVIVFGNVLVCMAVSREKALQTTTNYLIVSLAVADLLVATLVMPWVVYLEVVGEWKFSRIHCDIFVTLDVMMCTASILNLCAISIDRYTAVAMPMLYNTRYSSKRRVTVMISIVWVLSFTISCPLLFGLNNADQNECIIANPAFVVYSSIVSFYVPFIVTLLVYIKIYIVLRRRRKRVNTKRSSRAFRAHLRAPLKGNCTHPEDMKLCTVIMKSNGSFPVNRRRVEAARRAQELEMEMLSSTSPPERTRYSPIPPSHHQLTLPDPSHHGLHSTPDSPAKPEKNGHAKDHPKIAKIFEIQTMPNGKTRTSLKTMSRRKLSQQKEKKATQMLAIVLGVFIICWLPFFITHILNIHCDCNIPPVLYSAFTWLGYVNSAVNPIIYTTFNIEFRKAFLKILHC
Chain of Gonadotropin-releasing hormone receptor (Homo sapiens) (P30968 whole entry, looked up): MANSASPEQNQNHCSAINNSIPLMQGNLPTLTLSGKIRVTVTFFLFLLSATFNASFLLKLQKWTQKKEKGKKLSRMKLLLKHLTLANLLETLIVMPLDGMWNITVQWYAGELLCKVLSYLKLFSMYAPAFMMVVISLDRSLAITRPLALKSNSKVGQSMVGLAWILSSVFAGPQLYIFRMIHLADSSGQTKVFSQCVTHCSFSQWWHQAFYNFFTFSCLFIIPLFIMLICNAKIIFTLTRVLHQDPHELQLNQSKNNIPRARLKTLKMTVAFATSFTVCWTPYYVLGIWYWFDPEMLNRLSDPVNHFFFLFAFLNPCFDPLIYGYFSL

COc1cc(C)cc(O)c1
inactive: Potency [1] | Potency [2] | Potency [3] | Potency [4] | Potency [5] | Potency [6] | Potency [7] | Potency [8] | Potency [9] | Potency [10] | Potency [11] | Potency [12] | Potency [13] | Potency [14]

Cc1cccc(C(=O)O)c1O
inactive: Potency [1] | Potency [2] | Potency [3] | Potency [4] | Potency [5] | Potency [6] | Potency [7] | Potency [8] | Potency [15] | Potency [9] | Potency [10] | Potency [11] | Potency [16] | Potency [17] | Potency [12] | Potency [13] | Potency [14]

CC1=NN(c2cccc(S(=O)(=O)O)c2)C(=O)C1
inactive: Potency [1] | Potency [2] | Potency [3] | Potency [4] | Potency [5] | Potency [18] | Potency [7] | Potency [8] | Potency [15] | Potency [9] | Potency [10] | Potency [11] | Potency [16] | Potency [17] | Potency [12] | Potency [13] | Potency [14]

CC1=CC=C(C(C)C)CC1
inactive: Potency [1] | Potency [2] | Potency [3] | Potency [4] | Potency [5] | Potency [18] | Potency [7] | Potency [19] | Potency [8] | Potency [15] | Potency [9] | Potency [10] | Potency [11] | Potency [16] | Potency [17] | Potency [13] | Potency [14]

CC(CC=O)CCCC(C)(C)O (configuration not stated)
inactive: Potency [1] | Potency [2] | Potency [3] | Potency [4] | Potency [5] | Potency [18] | Potency [7] | Potency [8] | Potency [15] | Potency [9] | Potency [10] | Potency [11] | Potency [16] | Potency [17] | Potency [12] | Potency [14]

C[C@H]1[C@@H](c2ccccc2)NC(=O)N1C
inactive: Potency [1] | Potency [2] | Potency [3] | Potency [4] | Potency [5] | Potency [18] | Potency [7] | Potency [8] | Potency [15] | Potency [9] | Potency [10] | Potency [11] | Potency [16] | Potency [17] | Potency [13] | Potency [14]

Brc1c2ccccc2c(Br)c2ccccc12
inactive: activity change, negative = cytotoxicity [1] 9.04% [at 8.39 µM] | activity, positive = activation [2] -5.36% [at 8.39 µM] | activity change [3] -0.0865% [at 5.22 µM, hits give high values] | activation [4] 0.391% [at 6.97 µM] | activation [5] -0.151% [at 5.23 µM] | activity change, negative = cytotoxicity [6] 1.01% [at 5.99 µM] | activity change, negative = cytotoxicity [7] 12.6% [at 5.99 µM] | activity, negative = inhibition [8] 33.2% [at 5.62 µM] | activation [15] 0.903% [at 7.02 µM] | activation [10] -0.0159% [at 6.97 µM] | activation [11] 1.87% [at 8.39 µM] | activity change, negative = inhibition [16] 2.05% [at 8.39 µM] | activity change, negative = inhibition [17] -10.4% [at 8.39 µM] | activation [12] 3.4% [at 8.39 µM] | activation [13] 2.55% [at 8.39 µM] | activity change, negative = inhibition [14] -0.559% [at 8.38 µM]

CNC(=O)C(c1ccccc1)c1ccccc1
inactive: Potency [1] | Potency [2] | Potency [3] | Potency [4] | Potency [5] | Potency [6] | Potency [7] | Potency [8] | Potency [15] | Potency [9] | Potency [10] | Potency [11] | Potency [16] | Potency [17] | Potency [13] | Potency [14]

CC(=O)c1ccc2c(c1)N(CCCN(C)C)c1ccccc1S2
active: Potency [8] 25.9 nM | Potency [9] 410 nM | Potency [14] 1.68 µM
inactive: Potency [1] | Potency [2] | Potency [3] | Potency [4] | Potency [5] | Potency [6] | Potency [19] | Potency [15] | Potency [10] | Potency [11] | Potency [16] | Potency [13]

NCCCN1CCOCC1
inactive: Potency [1] | Potency [2] | Potency [3] | Potency [4] | Potency [5] | Potency [6] | Potency [7] | Potency [15] | Potency [9] | Potency [10] | Potency [11] | Potency [16] | Potency [17] | Potency [13] | Potency [14]

CCOC(=O)CC(C)C
inactive: Potency [1] | Potency [2] | Potency [3] | Potency [4] | Potency [5] | Potency [6] | Potency [7] | Potency [8] | Potency [15] | Potency [9] | Potency [10] | Potency [11] | Potency [16] | Potency [17] | Potency [13] | Potency [14]

CCOc1ccc(C(=O)OCCN(CC)CC)cc1
inactive: Potency [1] | Potency [2] | Potency [3] | Potency [4] | Potency [5] | Potency [6] | Potency [7] | Potency [8] | Potency [15] | Potency [9] | Potency [10] | Potency [11] | Potency [16] | Potency [17] | Potency [12] | Potency [13] | Potency [14]
